This is part of a sample that, as a whole, favours compounds with a hit. Of some 83,000 tested, about 20% had one in any assay.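 96-well plates, one dose, 48 hours. Percent growth reported; active if below 10.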 The source made the active and inactive calls.
How the values were obtained:
Test in all cases: NCI-60 one-dose screen, 48 h (100 = growth as untreated, 0 = no growth, -100 = all killed)
Settings in all cases: 10 µM unless noted
DU-145 prostate = system: DU-145 prostate
K-562 leukemia = system: K-562 leukemia
MALME-3M melanoma = system: MALME-3M melanoma
MDA-MB-231 breast = system: MDA-MB-231 breast
RXF 393 renal = system: RXF 393 renal
SF-268 CNS = system: SF-268 CNS
SF-295 CNS = system: SF-295 CNS
SF-539 CNS = system: SF-539 CNS
UACC-257 melanoma = system: UACC-257 melanoma
M14 melanoma = system: M14 melanoma

Measured: growth

Cc1[nH]c(C(=O)Nc2ccccc2OCc2cccc(C(=O)NCCN)c2)cc1Cl
inactive: DU-145 prostate 36.5% | MALME-3M melanoma 83.3% | MDA-MB-231 breast 96% | RXF 393 renal 96.3% | SF-268 CNS 88.3% | SF-295 CNS 101% | SF-539 CNS 97.2% | UACC-257 melanoma 99.4% | M14 melanoma 85.5%
active: K-562 leukemia 2.16%

CC(=O)Nc1ccccc1-c1nc2ccccc2s1
inactive: DU-145 prostate 110% | K-562 leukemia 113% | MALME-3M melanoma 106% | MDA-MB-231 breast 99.2% | RXF 393 renal 103% | SF-268 CNS 101% | SF-295 CNS 103% | SF-539 CNS 100% | UACC-257 melanoma 107% | M14 melanoma 103%

CN1CCC[C@]2(C)[C@H]3CC[C@@H]4[C@@H]5[C@H]6OC[C@@]5(CCC6(C)C)CC[C@@]4(C)[C@]3(C)CC[C@H]2C1(C)C
inactive: DU-145 prostate 56.2% | MALME-3M melanoma 89.1% | MDA-MB-231 breast 67.3% | RXF 393 renal 74.5% | SF-268 CNS 103% | SF-295 CNS 103% | SF-539 CNS 78.4% | UACC-257 melanoma 107% | M14 melanoma 97.9%
active: K-562 leukemia 4.84%

N#C/C(=N\Nc1ccc(F)cc1)C(=O)Nc1cc(-c2ccccc2)nn1-c1ccccc1
active: MALME-3M melanoma -17% | MDA-MB-231 breast -6.26% | RXF 393 renal -2.63% | SF-295 CNS 2.07% | SF-539 CNS 8.69% | UACC-257 melanoma -13.5%
inactive: DU-145 prostate 22.9% | K-562 leukemia 12.8% | SF-268 CNS 14.5% | M14 melanoma 18.3%

COc1ccccc1N1CCN(C2=C(Cl)C(=O)c3ncccc3C2=O)CC1
active: K-562 leukemia 9.05%
inactive: DU-145 prostate 48% | MALME-3M melanoma 58.8% | MDA-MB-231 breast 86.4% | RXF 393 renal 71% | SF-268 CNS 87.6% | SF-295 CNS 107% | SF-539 CNS 95% | UACC-257 melanoma 95% | M14 melanoma 88.1%

NC(N)=NS(=O)(=O)c1ccc(N=Nc2c(N)nn(-c3ccc([N+](=O)[O-])cc3[N+](=O)[O-])c2N)cc1
inactive: DU-145 prostate 107% | K-562 leukemia 87.4% | MALME-3M melanoma 106% | MDA-MB-231 breast 102% | RXF 393 renal 89% | SF-268 CNS 100% | SF-295 CNS 108% | SF-539 CNS 95% | UACC-257 melanoma 103% | M14 melanoma 102%

O=C(/C=C/C=C/c1csc(Br)n1)NO
inactive: DU-145 prostate 94.3% | K-562 leukemia 73% | MALME-3M melanoma 85.2% | MDA-MB-231 breast 106% | RXF 393 renal 95.2% | SF-268 CNS 102% | SF-295 CNS 107% | SF-539 CNS 83.2% | UACC-257 melanoma 79.8% | M14 melanoma 94.6%

CCCCCCNC(=O)Oc1ccc(/C(=C(/C)c2ccc(Cl)cc2)c2ccc(OCCN3CCCCCC3)cc2)cc1
inactive: DU-145 prostate 86.3% | MALME-3M melanoma 75.4% | MDA-MB-231 breast 76.1% | RXF 393 renal 44.1% | SF-268 CNS 77.2% | SF-295 CNS 70% | SF-539 CNS 67% | UACC-257 melanoma 75.1% | M14 melanoma 30.9%
active: K-562 leukemia 8.93%

O=S(=O)(Oc1ccc(-c2cn3ccoc3n2)cc1)c1cccc(C(F)(F)F)c1
inactive: DU-145 prostate 101% | K-562 leukemia 101% | MALME-3M melanoma 98.6% | MDA-MB-231 breast 102% | RXF 393 renal 98.2% | SF-268 CNS 102% | SF-295 CNS 90.4% | SF-539 CNS 94.3% | UACC-257 melanoma 101% | M14 melanoma 105%

COc1ccc(/C=N/N=C(/c2ccccc2)c2ccc3nc(-c4ccc(Cl)cc4)[nH]c3c2)cc1
inactive: DU-145 prostate 86.5% | K-562 leukemia 47.9% | MALME-3M melanoma 90.6% | MDA-MB-231 breast 95% | RXF 393 renal 83.3% | SF-268 CNS 88.7% | SF-295 CNS 81.3% | SF-539 CNS 87.7% | UACC-257 melanoma 101% | M14 melanoma 75.3%

NS(=O)(=O)c1ccc(CCn2c(-c3ccc(C(=O)O)cc3)nc(-c3ccccc3)c2-c2ccccc2)cc1
inactive: DU-145 prostate 102% | K-562 leukemia 96.8% | MALME-3M melanoma 97.9% | MDA-MB-231 breast 92.6% | RXF 393 renal 104% | SF-268 CNS 93.8% | SF-295 CNS 101% | SF-539 CNS 99.1% | UACC-257 melanoma 105% | M14 melanoma 105%

Cn1cc(-c2cc3ncnc(Nc4ccc(NC(=O)Nc5cc(C(C)(C)C)on5)cc4)c3s2)cn1
inactive: DU-145 prostate 47.8% | MALME-3M melanoma 17.3% | MDA-MB-231 breast 28% | SF-268 CNS 45.5% | UACC-257 melanoma 25.3% | M14 melanoma 11.6%
active: K-562 leukemia 8.65% | RXF 393 renal -5.22% | SF-295 CNS -37.8% | SF-539 CNS -47.8%

O=C(CCCCCCN1CC(=O)N2[C@@H](C3CC3)c3[nH]c4ccccc4c3C[C@H]2C1=O)NO
inactive: DU-145 prostate 70.9% | K-562 leukemia 21.5% | MALME-3M melanoma 10.1% | MDA-MB-231 breast 83.7% | RXF 393 renal 76.5% | SF-268 CNS 93.6% | SF-295 CNS 74.9% | SF-539 CNS 60.7% | UACC-257 melanoma 41.9% | M14 melanoma 60.2%

C#Cc1nc(/C=C/C(=O)NO)cs1
inactive: K-562 leukemia 10.2% | SF-268 CNS 52.9% | SF-295 CNS 46.3% | UACC-257 melanoma 42.6% | M14 melanoma 70.3%
active: DU-145 prostate -59.8% | MALME-3M melanoma -30.5% | MDA-MB-231 breast -48.6% | RXF 393 renal -68.9% | SF-539 CNS -87.3%

CCOP(=O)(OCC)OC[C@]12CCC(C)(C)C[C@H]1C1=CC[C@@H]3[C@@]4(C)CC[C@H](OP(=O)(OCC)OCC)C(C)(C)[C@@H]4CC[C@@]3(C)[C@]1(C)CC2
inactive: DU-145 prostate 83.1% | K-562 leukemia 28.9% | MALME-3M melanoma 62.6% | MDA-MB-231 breast 50.2% | RXF 393 renal 74.9% | SF-268 CNS 73.1% | SF-295 CNS 51.8% | SF-539 CNS 66.9% | UACC-257 melanoma 55% | M14 melanoma 51.9%

NC1[C@H]2CN(c3cnc(C(=O)Nc4cc(F)cc5cccnc45)cn3)C[C@@H]12 (stereo not given in full)
inactive: DU-145 prostate 76.4% | K-562 leukemia 15% | MALME-3M melanoma 57.5% | MDA-MB-231 breast 47.8% | RXF 393 renal 70.6% | SF-268 CNS 87.5% | SF-295 CNS 96.4% | SF-539 CNS 76.9% | UACC-257 melanoma 97.7% | M14 melanoma 79.3%

— PubChem BioAssay (NCI)
